# ± gives the standard deviation of the averaged measurements. In all, about 33,000 sequences were measured (“E-score (dimensionless, -0.5 to 0.5)”: median about -0.046, highest 2% from about 0.36 on). The entries come from a sample that favours the highest values as a whole.
# System: T1, SpTbr T-box DNA-binding domain (GST fusion)
# T1 sequence: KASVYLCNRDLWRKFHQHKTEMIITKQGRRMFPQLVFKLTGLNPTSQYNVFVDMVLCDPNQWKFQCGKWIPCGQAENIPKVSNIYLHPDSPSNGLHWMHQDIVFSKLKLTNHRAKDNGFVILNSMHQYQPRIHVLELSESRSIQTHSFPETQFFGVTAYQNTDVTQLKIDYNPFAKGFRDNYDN
# Assay: PBM E-score of 8-mer (E-score (dimensionless, -0.5 to 0.5)); Tbr is Tbrain of the sea star Patiria miniata (Pm) or the sea urchin Strongylocentrotus purpuratus (Sp); higher = stronger binding preference
# Settings: the construct has about 5 more residues each side
# Outline: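 GST-fused Tbr T-box DNA-binding domains (the whole T-box plus about five flanking residues) were expressed in BL21 E. coli at 20 °C and purified by glutathione affinity chromatography. Universal Agilent oligonucleotide arrays were made double-stranded by primer extension, incubated with 200 nM protein in PBS (pH 7.5), then scanned and quantified. Every ungapped 8-mer was scored from probe intensities. The Universal PBM Analysis Suite gave each word an enrichment E-score, averaged over duplicate arrays.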
row,Sequence,PBM E-score of 8-mer
1,ATCGTACC,-0.157 ± 0.03
2,ATCTGGCG,0.0377 ± 0.0091
3,CCAGTATC,-0.199 ± 0.063
4,AGTCACGG,-0.193 ± 0.0098
5,TAACTACA,0.0924 ± 0.085
6,CCCGAGGG,-0.341 ± 0.026
7,ACATATTC,0.203 ± 0.049
8,ACGCGAAA,0.138 ± 0.018
9,CACCTATC,0.358 ± 0.012
10,CTCGCGAG,0.284 ± 0.03
11,CCACCCTA,0.0825 ± 0.11
12,ACACACTC,0.307 ± 0.019
13,TGTGTGAA,0.4829 ± 0.004
14,CTGCGAGA,0.185 ± 0.0098
15,CTATAGAG,-0.282 ± 0.072
16,CTAGCTAA,0.041 ± 0.025
17,CGAGGGGA,-0.0885 ± 0.018
18,CCTGTGCG,0.125 ± 0.025
19,AAATTCTG,-0.136 ± 0.06
20,CGCCCAGA,0.0494 ± 0.0041
21,CGACCATC,0.0183 ± 0.023
22,AGCAAAAG,-0.191 ± 0.046
23,AACTCACG,0.00507 ± 0.019
24,CTAATAGC,0.0334 ± 0.069
25,GAACTTGA,-0.0691 ± 0.0032
26,CCACACTC,0.374 ± 0.015

row,Sequence,PBM E-score of 8-mer
1,GCGTTAAC,0.374 ± 0.011
2,AGTGTTAT,0.372 ± 0.045
3,CACTGGCG,0.162 ± 0.084
4,AGGCGTCA,0.41 ± 0.005
5,CGTGCGGA,0.147 ± 0.028
6,CACCTAGG,0.392 ± 0.012
7,ATTCGCGA,0.392 ± 0.02
8,CTGGTGAC,0.162 ± 0.074
9,GAACTCGA,0.194 ± 0.051
10,CAGGTCTA,-0.191 ± 0.055
11,CTGACACC,0.4611 ± 0.0014
12,ATGGTGCG,0.206 ± 0.037
13,ATGGGGAG,-0.243 ± 0.051
14,CACACCCG,0.448 ± 0.016
15,CGCGAACC,0.375 ± 0.013
16,GCGAACGA,0.283 ± 0.035
17,CACCTGAA,0.29 ± 0.0089
18,AGGTGTGC,0.445 ± 0.014
19,ACACATTA,0.291 ± 0.031
20,TGTGGTAA,0.133 ± 0.02
21,CTCTCCAC,0.0528 ± 0.073
22,GCTTGACA,0.258 ± 0.034
23,GGACACAC,0.0866 ± 0.0081
24,ACGCACCA,0.0513 ± 0.0069
25,AAACTTCG,-0.00264 ± 0.024
26,GGCGTGAC,0.388 ± 0.0071

row,Sequence,PBM E-score of 8-mer
1,GGCGTCAC,0.373 ± 0.024
2,GATAACAA,0.27 ± 0.027
3,CACTTGTA,0.116 ± 0.046
4,AACACATA,0.345 ± 0.029
5,CTTCGCAA,0.341 ± 0.029
6,ACACCTGA,0.4627 ± 0.0023
7,CGGCTTGC,-0.14 ± 0.0054
8,CTACGCAC,0.0937 ± 0.02
9,CACACTGA,0.235 ± 0.0071
10,CTCGAGAC,-0.0685 ± 0.051
11,GTCTAGAA,-0.242 ± 0.049
12,AGCCCCCT,-0.356 ± 0.013
13,TCGCCAGA,0.0255 ± 0.017
14,CTCGGGAC,-0.118 ± 0.062
15,ATGATCAC,0.1861 ± 0.0015
16,GGTTATCA,0.0778 ± 0.034
17,GCCCGTCC,-0.216 ± 0.0065
18,AACACGTA,0.317 ± 0.018
19,ATGCAGAG,-0.18 ± 0.023
20,CCTGTTAA,0.168 ± 0.067
21,CCCACTCG,0.05 ± 0.13
22,CCAAATAA,-0.267 ± 0.079
23,AGCATAAT,-0.177 ± 0.0018
24,GCTTGTCA,0.12044 ± 2.8e-05
25,ACTCTCTC,0.0136 ± 0.068
26,AGACCTTG,-0.19 ± 0.022

row,Sequence,PBM E-score of 8-mer
1,AACGTGCG,0.32 ± 0.0051
2,CCGGATCG,-0.114 ± 0.033
3,ATCGCGAC,0.271 ± 0.036
4,GTAGCGCA,-0.148 ± 0.091
5,AATAGATG,0.0328 ± 0.094
6,GGGTGAAA,-0.0551 ± 0.015
7,AACGCCAT,0.199 ± 0.029
8,CGATGGAG,-0.131 ± 0.032
9,CACACTCC,0.402 ± 0.0059
10,CGTTGACC,0.0141 ± 0.0079
11,AGCAACAG,-0.0121 ± 0.0042
12,ACGCGCCA,0.201 ± 0.019
13,CAGAAATG,-0.202 ± 0.012
14,CACCTCTC,0.421 ± 0.022
15,GACCTTCA,-0.0627 ± 0.081
16,ACGTCGAC,0.0807 ± 0.016
17,AGGTAAAA,-0.0157 ± 0.037
18,ATTTCACA,0.4303 ± 0.0022
19,GGCGTTAA,0.387 ± 0.0042
20,TCGCGAAA,0.403 ± 0.026
21,CCGCGAGA,0.224 ± 0.037
22,GCGCGAGC,0.298 ± 0.053
23,ACACCCGG,0.317 ± 0.042
24,GCCGTTTA,0.0646 ± 0.08
25,CTTCACCC,0.123 ± 0.04
26,ATGCGCTC,-0.175 ± 0.02

row,Sequence,PBM E-score of 8-mer
1,ACACACGA,-0.00198 ± 0.078
2,GTGCGATA,0.427 ± 0.0042
3,CGGTGACG,0.233 ± 0.02
4,GAGTGTGC,0.296 ± 0.015
5,ACAGCCAA,0.00932 ± 0.037
6,CAGTGTCA,0.3068 ± 0.002
7,AAACACCC,0.1718 ± 0.0003
8,CAGATAGA,-0.131 ± 0.025
9,CTTCGCAC,0.461 ± 0.015
10,ATATGAAT,-0.00217 ± 0.023
11,AAGCTTAG,-0.108 ± 0.11
12,ATCAAGAA,-0.219 ± 0.094
13,CCGTGTTA,0.158 ± 0.029
14,AGCAACAA,0.1945 ± 0.00053
15,AGTGTTGG,0.3684 ± 7.1e-06
16,CTCGCGCA,0.248 ± 0.021
17,ATCGCGCG,0.337 ± 0.004
18,CAAAAAGC,0.0694 ± 0.065
19,ATGTTAGA,-0.136 ± 0.095
20,AGTGGGGG,-0.0909 ± 0.05
21,GACACCGC,0.244 ± 0.061
22,ACACGTCA,0.319 ± 0.017
23,ACACTTGG,0.367 ± 0.022
24,ATGTTATA,-0.0933 ± 0.013
25,ACACCCTG,0.415 ± 0.024
26,AGGTGTAC,0.294 ± 0.0088

row,Sequence,PBM E-score of 8-mer
1,ACAGGTGG,0.316 ± 0.026
2,GCTCGCAA,0.224 ± 0.021
3,GCCACCCA,0.0264 ± 0.086
4,AAGTGTCT,0.292 ± 0.033
5,CCGATCAA,0.0887 ± 0.014
6,GACTGTGC,-0.124 ± 0.033
7,ACCAGTAG,-0.2 ± 0.063
8,GTGCCAAA,0.403 ± 0.0099
9,GGTACTAC,-0.3 ± 0.033
10,AGATCACA,0.342 ± 0.02
11,AACCTCGG,-0.108 ± 0.049
12,ATGTTGGA,-0.0349 ± 0.065
13,GGGTGTTA,0.463 ± 0.0026
14,GCTTACAC,0.219 ± 0.012
15,AGGCGTCG,0.349 ± 0.018
16,AGTGGAGC,-0.0127 ± 0.11
17,TCACCTAA,0.301 ± 0.018
18,CAGTGACG,0.0986 ± 0.12
19,AGACTCGA,-0.158 ± 0.006
20,ATGTCAAC,0.267 ± 0.024
21,CCACACGG,0.0912 ± 0.023
22,CAAAGGTG,0.3923 ± 0.00076
23,AATGGACC,-0.2776 ± 0.0022
24,ACACATCT,0.31 ± 0.029
25,ATTTCACG,0.293 ± 0.04
26,GCCTAAGA,-0.128 ± 0.039

row,Sequence,PBM E-score of 8-mer
1,AGGTGTAA,0.475 ± 0.011
2,AGTGTCAG,0.371 ± 0.0097
3,GCTAACCC,0.04 ± 0.097
4,CCGACACA,0.36 ± 0.022
5,AGCACCCT,0.202 ± 0.025
6,AGAAGACA,0.0347 ± 0.065
7,CAGAAGCC,-0.308 ± 0.064
8,ACGCTACG,0.102 ± 0.023
9,CAGGTGAA,0.199 ± 0.031
10,GCCGGATA,-0.321 ± 0.0046
11,GGGCGCTA,0.314 ± 0.014
12,CTTTCGCC,-0.043 ± 0.078
13,CTCGCACC,0.451 ± 0.016
14,AGTCGACA,0.179 ± 0.051
15,ATCTCACA,0.372 ± 0.0029
16,GCGCTAAA,0.338 ± 0.014
17,AATCGCAT,0.113 ± 0.0034
18,GACGGGCC,-0.12 ± 0.046
19,ACTTTTGA,-0.0941 ± 0.084
20,CAGCCTCC,-0.239 ± 0.021
21,ACTGTGAA,0.413 ± 0.0064
